Results on 30 molecules are retold here after PubChem BioAssay (Tox21).

The target of test [1] is Estrogen receptor beta (Homo sapiens) (UniProt Q92731). Nature of the test: qHTS assay to identify small molecule agonists of the estrogen receptor beta (ER-beta) signaling pathway (AID 1259377; active = well fitted activation curve with a large enough effect in the signal ratio in the repeat runs, not every such curve was filed as active; the % refers to the signal ratio). Conditions: ER-beta-UAS-bla HEK293T, beta-lactamase FRET ratio, 16 h; series mostly up to 92.4 µM. An outline of the steps: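 Screening used GripTite ER-beta-UAS-bla cells held in 2% charcoal-stripped FBS medium. After overnight (16 hr) compound incubation at 37C, beta-lactamase activity was detected with a FRET substrate by fluorescence.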
Chain of Estrogen receptor beta (Homo sapiens) (Q92731 whole entry, looked up): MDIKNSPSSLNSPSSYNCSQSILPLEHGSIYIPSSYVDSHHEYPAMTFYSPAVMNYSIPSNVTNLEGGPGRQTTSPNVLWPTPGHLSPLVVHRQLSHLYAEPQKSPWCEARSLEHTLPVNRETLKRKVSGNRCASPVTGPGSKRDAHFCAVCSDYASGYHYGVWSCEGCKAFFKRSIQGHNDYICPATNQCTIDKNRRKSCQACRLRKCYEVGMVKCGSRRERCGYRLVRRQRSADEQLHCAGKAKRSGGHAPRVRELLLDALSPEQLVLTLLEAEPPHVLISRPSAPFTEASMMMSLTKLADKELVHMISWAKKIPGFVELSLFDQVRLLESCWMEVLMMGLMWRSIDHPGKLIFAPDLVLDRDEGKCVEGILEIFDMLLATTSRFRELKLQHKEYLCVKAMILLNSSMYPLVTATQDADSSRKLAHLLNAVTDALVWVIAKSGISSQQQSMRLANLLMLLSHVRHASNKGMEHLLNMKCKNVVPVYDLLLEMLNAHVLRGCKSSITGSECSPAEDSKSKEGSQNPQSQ
On the technique in general: qHTS replaces the single test concentration by a dilution series.

Test [2] in a line: qHTS assay to identify small molecule agonists of the androgen receptor (AR) signaling pathway in the presence of an antagonist - cell viability counter screen (AID 1259379).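 Note: MDA-kb2 human breast cancer cells carrying an MMTV luciferase reporter; nearly all actives have a fitted effect of over 25% in size.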 Conditions: MDA-kb2 viability, CellTiter-Fluor, 16 h; series mostly up to 92.4 µM. In outline:
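A CellTiter-Fluor read-out measured viability of MDA-kb2 reporter cells (MMTV promoter with AR and GR response elements). Treatment: nilutamide 3.0uM final with compounds at 15 concentrations, 16 hr, 37C, 0% CO2.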

A short description of test [3]: qHTS assay to identify small molecule agonists of the estrogen receptor beta (ER-beta) signaling pathway - cell viability counter screen (AID 1259380). Note: nearly all actives have a fitted effect of over 30% in size. Note: potency is the fitted concentration of half-maximal effect. The settings on record: ER-beta-bla HEK293T viability, CellTiter-Glo luminescence, 16 h; series mostly up to 92.4 µM. In outline: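 Cells used were ER-beta-UAS-bla HEK293T in medium with 2% charcoal-stripped FBS. They were treated for 16 hr at 37C. Viability came from CellTiter-Glo luminescence.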

The target in test [4] is Androgen receptor (Homo sapiens) (UniProt P10275). Nature of the test: qHTS assay to identify small molecule agonists of the androgen receptor (AR) signaling pathway in the presence of an antagonist (AID 1259381; calls by dose curve; note: nearly all actives have a fitted effect of over 15% in size; note: potency is the fitted concentration of half-maximal effect). The settings on record: MDA-kb2 MMTV-luciferase, AR agonist + nilutamide, 16 h; series mostly up to 92.4 µM. An outline of the steps: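 Using human MDA-kb2 cells with an MMTV promoter–luciferase construct (AR and GR response elements), agonist activity is scored under 3.0uM nilutamide (final) co-treatment; 16hr incubation, 37C, luminescence readout via ONE-Glo.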
Chain of Androgen receptor (Homo sapiens) (P10275 whole entry, looked up): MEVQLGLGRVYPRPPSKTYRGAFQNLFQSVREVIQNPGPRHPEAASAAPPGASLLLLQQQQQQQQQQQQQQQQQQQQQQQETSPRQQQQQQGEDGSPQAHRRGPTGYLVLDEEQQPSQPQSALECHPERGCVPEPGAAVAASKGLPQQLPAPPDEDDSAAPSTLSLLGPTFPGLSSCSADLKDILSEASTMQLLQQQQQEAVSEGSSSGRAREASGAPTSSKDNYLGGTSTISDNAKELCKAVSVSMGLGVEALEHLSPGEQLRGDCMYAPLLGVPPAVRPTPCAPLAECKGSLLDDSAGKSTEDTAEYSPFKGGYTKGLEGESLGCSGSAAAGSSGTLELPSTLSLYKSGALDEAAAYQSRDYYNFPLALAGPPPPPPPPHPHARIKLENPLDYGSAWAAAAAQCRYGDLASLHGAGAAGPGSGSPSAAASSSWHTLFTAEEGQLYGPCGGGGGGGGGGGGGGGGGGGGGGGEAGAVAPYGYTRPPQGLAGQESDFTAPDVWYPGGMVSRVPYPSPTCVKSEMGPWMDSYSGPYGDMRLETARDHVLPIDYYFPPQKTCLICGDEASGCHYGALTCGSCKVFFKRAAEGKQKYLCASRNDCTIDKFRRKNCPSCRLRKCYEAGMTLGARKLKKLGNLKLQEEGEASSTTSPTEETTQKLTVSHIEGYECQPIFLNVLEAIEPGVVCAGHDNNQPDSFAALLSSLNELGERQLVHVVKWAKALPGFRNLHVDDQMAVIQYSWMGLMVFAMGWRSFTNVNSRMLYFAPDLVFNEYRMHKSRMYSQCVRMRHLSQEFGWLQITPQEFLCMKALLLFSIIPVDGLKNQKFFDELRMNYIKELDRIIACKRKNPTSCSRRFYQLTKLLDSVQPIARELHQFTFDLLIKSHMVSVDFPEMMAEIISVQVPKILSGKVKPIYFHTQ

Test [5] is described as follows: qHTS assay to identify small molecule antagonists of the estrogen receptor beta (ER-beta) signaling pathway - cell viability counter screen (AID 1259382). Note: nearly all actives have a fitted effect of over 55% in size. The settings on record: ER-beta-UAS-bla HEK293T viability, CellTiter-Glo luminescence, 16 h; series mostly up to 92.4 µM. In outline: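 Agonist-stimulated (1nM E2) ER-beta-UAS-bla HEK293T cells are incubated with library compounds for 16 hr at 37C. Cell viability is then assessed in the reporter-assay wells by adding CellTiter-Glo and reading luminescence after 30 min.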

In test [6] the target is Estrogen receptor (Homo sapiens) (UniProt P03372). As to the kind of experiment: qHTS assay to identify small molecule agonists of the estrogen receptor alpha (ER-alpha) signaling pathway in the presence of an antagonist (AID 1259383; calls by dose curve; note: nearly all actives have a fitted effect of over 15% in size; note: potency is the fitted concentration of half-maximal effect; for activation: top concentration of the series differs between compounds). The settings on record: VM7Luc4E2 cells, ERE-luciferase, +ICI-182,780, 22 h; series mostly up to 92.4 µM. An outline of the steps: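 Using VM7Luc4E2 cells seeded 24hr before treatment, antagonist ICI-182,780 (10.0nM final) was added, followed by compounds at 15 concentrations. Plates incubated 22hr; ONE-Glo luminescence quantified reporter activity.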
Chain of Estrogen receptor (Homo sapiens) (P03372 whole entry, looked up): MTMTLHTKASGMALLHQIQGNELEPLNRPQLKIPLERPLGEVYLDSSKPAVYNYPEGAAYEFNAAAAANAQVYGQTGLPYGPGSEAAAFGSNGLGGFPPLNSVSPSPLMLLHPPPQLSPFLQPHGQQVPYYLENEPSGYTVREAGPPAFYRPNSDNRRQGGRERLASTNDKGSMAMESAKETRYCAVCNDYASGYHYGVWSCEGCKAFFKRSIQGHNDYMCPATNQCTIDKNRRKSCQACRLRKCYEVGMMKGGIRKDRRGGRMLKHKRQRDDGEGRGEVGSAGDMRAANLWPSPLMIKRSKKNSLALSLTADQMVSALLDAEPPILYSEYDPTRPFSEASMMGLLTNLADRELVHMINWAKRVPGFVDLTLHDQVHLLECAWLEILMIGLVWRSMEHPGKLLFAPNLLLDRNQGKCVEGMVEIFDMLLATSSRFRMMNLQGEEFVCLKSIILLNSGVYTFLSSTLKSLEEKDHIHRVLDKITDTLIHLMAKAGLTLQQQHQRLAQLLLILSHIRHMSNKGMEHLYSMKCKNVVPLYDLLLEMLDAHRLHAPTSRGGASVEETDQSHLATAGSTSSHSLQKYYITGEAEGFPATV

Test [7] can be described thus: qHTS assay to identify small molecule agonists or antagonists of the thyroid stimulating hormone receptor (TSHR) signaling pathway - wild type cell line counter screen (AID 1259384; calls by dose curve). The settings on record: HEK293 wild type, cAMP HTRF counter-screen; series mostly up to 92.4 µM. An outline of the steps:
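Wild-type Hek293 cells, 800/well, 18 h at 37C, then compound with Ro20-1724 for 30 min RT. cAMP by HTRF (cAMP-d2/anti-cAMP cryptate), 1 h RT, fluorescence read. 15 concentrations, triplicates.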

The target in test [8] is Thyrotropin receptor (Homo sapiens) (UniProt P16473). Nature of the test: qHTS assay to identify small molecule antagonists of the thyroid stimulating hormone receptor (TSHR) signaling pathway (AID 1259385; calls by dose curve; note: nearly all actives have a fitted effect of over 20% in size). The settings on record: TSHR-HEK293 cAMP HTRF, TSH-stimulated antagonist mode; series mostly up to 92.4 µM. In outline: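 TSHR-HEK293 cells (800/well) plated 18 h, then compounds with Ro20-1724 and TSH at 1.5 ng/mL final, 30 min at room temperature. cAMP quantified by HTRF (cAMP-d2/anti-cAMP-cryptate, 1 h); 15 concentrations in triplicate.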
Chain of Thyrotropin receptor (Homo sapiens) (P16473 whole entry, looked up): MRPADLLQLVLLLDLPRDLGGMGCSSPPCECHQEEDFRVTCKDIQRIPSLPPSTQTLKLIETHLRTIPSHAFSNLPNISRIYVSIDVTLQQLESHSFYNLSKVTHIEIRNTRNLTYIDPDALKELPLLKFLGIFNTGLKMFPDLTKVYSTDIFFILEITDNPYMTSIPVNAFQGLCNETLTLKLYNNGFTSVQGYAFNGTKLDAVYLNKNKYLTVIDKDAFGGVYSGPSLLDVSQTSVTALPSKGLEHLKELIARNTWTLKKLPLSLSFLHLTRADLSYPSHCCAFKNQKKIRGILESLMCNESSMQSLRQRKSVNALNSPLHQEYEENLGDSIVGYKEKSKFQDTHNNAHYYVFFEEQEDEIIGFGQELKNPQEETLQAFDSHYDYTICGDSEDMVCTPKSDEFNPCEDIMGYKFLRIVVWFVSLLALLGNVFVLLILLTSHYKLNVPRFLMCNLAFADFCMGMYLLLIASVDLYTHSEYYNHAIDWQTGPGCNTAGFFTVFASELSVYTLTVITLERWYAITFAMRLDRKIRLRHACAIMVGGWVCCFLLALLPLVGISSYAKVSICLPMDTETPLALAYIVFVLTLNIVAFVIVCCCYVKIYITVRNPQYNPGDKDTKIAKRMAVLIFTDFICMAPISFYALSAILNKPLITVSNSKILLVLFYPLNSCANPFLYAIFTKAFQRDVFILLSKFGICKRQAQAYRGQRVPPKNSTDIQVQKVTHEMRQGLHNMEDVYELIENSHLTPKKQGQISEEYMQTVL

The nature of test [9]: qHTS assay to identify small molecule agonists of the estrogen receptor alpha (ER-alpha) signaling pathway in the presence of an antagonist - cell viability counter screen (AID 1259386).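 Note: cells exposed to compounds for 22 h at 37 °C before the viability read; nearly all actives have a fitted effect of over 30% in size.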 The settings on record: VM7Luc4E2 viability, CellTiter-Fluor fluorescence, 22 h; series mostly up to 92.4 µM. An outline of the steps: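 ICI-182,780 at 10.0nM final accompanies the compound titration (15 concentrations, 22hr, 37C) on VM7Luc4E2 cells. The CellTiter-Fluor fluorescence readout runs in the same wells as the luciferase assay.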

For test [10], the target named is Estrogen receptor beta (Homo sapiens) (UniProt Q92731). As to the kind of experiment: qHTS assay to identify small molecule antagonists of the estrogen receptor beta (ER-beta) signaling pathway (AID 1259378; active = well fitted inhibition curve with a large enough effect in the signal ratio in the repeat runs, not every such curve was filed as active; the % refers to the signal ratio; note: potency is the fitted concentration of half-maximal effect). The settings on record: ER-beta-UAS-bla HEK293T, beta-lactamase FRET ratio, 16 h; series mostly up to 92.4 µM. In outline: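 ER-beta-UAS-bla HEK293T cells in 2% charcoal-stripped FBS medium treated with compound plus 1nM final 17-beta-estradiol for 16 hr at 37C. Beta-lactamase reporter read by FRET substrate fluorescence after 2 hours at room temperature.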

Values without a mark were called inactive. Records with an inconclusive call do not appear. Active and inactive are the calls of the source. Unless noted, calls come from the whole dose curve; as a rule, active = well fitted curve in the direction sought with a large enough effect in the repeat runs; inconclusive = weak or mixed curves; inactive = no such curve, though single readings can be large; an effect the other way counts as inactive or inconclusive.
% is set by controls: 0 for no effect and ±100 for the full control effect.

For `CC(=O)SCc1ccco1`, the Potency result in test [1], in [2], in test [3], in [4], in test [5] and in [6] was “inactive” in each case. Further, the Potency result in [7], in test [8] and in [9] was “inactive” in each case.
With `COC(=O)C(C)=O`, the Potency result in [1], in test [2], in test [3], in test [5], in test [6] and in test [7] was “inactive” each time. Besides, the Potency result in [8] and in [9] was “inactive” in each case.
Consider `Cc1ccccn1`, for which the Potency result in test [1], in test [2], in test [3], in test [5] and in test [9] was “inactive” in each case.
Take `CN1CCN(C2=Nc3cc(Cl)ccc3Nc3ccccc32)CC1`: the Potency result in test [1], in test [2], in test [6], in [7] and in test [9] was “inactive” in each case. Moreover, the Potency in test [3] was 29.8 µM (active).
Take `OCCC1CCCCN1` (stereo not given): the Potency result in test [1], in test [2], in test [3], in [5], in test [6] and in test [7] was “inactive” throughout. For the same molecule, the Potency result in test [8] and in test [9] was “inactive” in each case.
`CCN(CC)CCc1nc(-c2ccccc2)no1`: the Potency result in test [1], in test [2], in [3], in test [5], in [6] and in test [7] was “inactive” in each case. Further, the Potency entry in test [8] and in [9] was “inactive” in each case.
Consider `CCN(CC)CCOC(=O)C1(c2ccccc2)CCCC1`, for which the Potency entry in test [1], in test [2], in [3], in test [4], in test [5] and in test [6] was “inactive” throughout. The Potency result in test [7], in test [8] and in test [9] was “inactive” in each case.
For the molecule `CCCCOc1cc(C(=O)OCCN(CC)CC)ccc1N`, the Potency entry in test [1], in [2], in test [3], in test [5], in test [6] and in test [9] was “inactive” throughout.
In the case of `CCc1nn(C2CCCCC2)c2cc(C3(C#N)CCC(C(=O)O)CC3)ccc12` (stereo not given), the Potency result in [1], in test [5], in test [6], in test [7] and in [8] was “inactive” throughout. Besides, the Potency in test [10] was 13.7 µM (active); in test [3], 8.63 µM (active).
Consider `CCCCCC(CO)CCC` (stereo not given), for which the Potency result in test [1], in test [10], in [2], in test [5], in test [7] and in test [8] was “inactive” in each case. In [9], the Potency entry was “inactive”.
As to `c1ccc(-c2nc[nH]c2-c2ccccc2)cc1`, the Potency result in [1], in test [2], in test [3], in [5], in test [7] and in test [8] was “inactive” each time. Moreover, the Potency entry in [9] was “inactive”.
For `CCN(CC)CCNC(C(=O)OCCC(C)C)c1ccccc1` (stereo not given), the Potency entry in test [1], in test [10], in [2], in test [5], in test [6] and in [7] was “inactive” in each case. The Potency result in test [8] and in test [9] was “inactive” each time.
Consider `N=C(N=C(N)N)N1CCOCC1`, for which the Potency result in test [1], in [10], in test [2], in test [5], in test [6] and in test [7] was “inactive” throughout. The Potency result in [8] and in test [9] was “inactive” throughout.
Turning to `CCCCCc1ccc(N)cc1`, the Potency entry in test [1], in test [10], in [2], in [5], in test [6] and in test [7] was “inactive” throughout. Also, the Potency result in test [8] and in test [9] was “inactive” throughout.
In the case of `Cc1c(Cn2ccnc2)c2ccccc2n1CCC(=O)O`, the Potency result in test [1], in test [2], in test [3], in [5], in test [7] and in test [8] was “inactive” each time. In test [9], the Potency result was “inactive”.
As to `COC(=O)CSc1cc(N=c2sc(=O)n3n2CCCC3)c(F)cc1Cl`, the Potency entry in [1], in test [2], in test [3], in test [4], in [5] and in [7] was “inactive” in each case. For the same molecule, the Potency entry in [8] and in test [9] was “inactive” each time.
For the molecule `O=C(C(=O)c1ccc(Br)cc1)c1ccc(Br)cc1`, the figures for the activation in test [1] and in test [6] were 0.63% [at 19 µM] and 0.308% [at 19 µM], respectively. The activity change, negative = cytotoxicity is 0.135% [at 19 µM] in [2], 0.571% [at 19 µM] in [3], -2.64% [at 19 µM] in test [5] and 0.0353% [at 19 µM] in test [9]. For the same molecule, the Potency in test [4] was 15.2 µM (active). In addition, the cAMP activity change in test [7] was 5.87% [at 18.9 µM, stronger effect = higher value]. The activity change, negative = inhibition in test [8] is -5.08% [at 19 µM].
As to `S=C(S)NCCNC(=S)S`, the Potency result in test [1], in test [2], in [3], in test [5], in [7] and in [8] was “inactive” throughout. Besides, the Potency entry in test [9] was “inactive”.
With `CCCC(=O)OCC`, the Potency result in test [1], in [10], in test [2], in test [5], in [6] and in [7] was “inactive” each time. Also, the Potency result in test [8] and in [9] was “inactive” in each case.
With `CC[C@H](C)[C@H](N)C(=O)O`, the Potency result in test [1], in [2], in [3], in test [5], in [6] and in test [7] was “inactive” in each case. Further, the Potency entry in test [8] and in [9] was “inactive” each time.
Consider `CC[C@@H]1C[C@H](N(Cc2cc(C(F)(F)F)cc(C(F)(F)F)c2)C(C)=O)c2cc(C(F)(F)F)ccc2N1C(=O)OC(C)C`, for which the Potency entry in [1], in [2], in test [3], in test [5], in test [6] and in [9] was “inactive” in each case.
Regarding `CC1(C)CCC(C)(C)c2cc(NC(=O)c3ccc(C(=O)O)cc3)ccc21`, the Potency entry in test [1], in test [2], in [5], in [7], in test [8] and in test [9] was “inactive” throughout. Moreover, the Potency in test [10] was 18.8 µM (active).
Consider `O=C(Nc1ccccc1)OCC(CN1CCCCC1)OC(=O)Nc1ccccc1` (stereo not given), for which the Potency result in [1], in test [2], in test [6], in test [7] and in [9] was “inactive” each time. The Potency in test [3] is 26.6 µM (active).
For the molecule `O=S1(=O)c2cccc3cccc(c23)N1CCCN1CCN(c2ccc(F)cc2)CC1`, the Potency result in [1], in test [2], in [5], in [6], in [7] and in test [8] was “inactive” in each case. Further, the Potency entry in [9] was “inactive”.
With `CCCCCCCCCO`, the Potency result in test [1], in [2], in test [5], in test [6], in test [7] and in test [9] was “inactive” throughout.
`C=C(C)C(=O)OCCOc1ccccc1`: the Potency entry in test [10], in test [2], in [3], in test [4], in [5] and in [6] was “inactive” in each case. In addition, the Potency entry in test [7], in test [8] and in test [9] was “inactive” in each case.
Consider `Nc1nc(CC(=O)O)cs1`, for which the Potency result in test [1], in test [2], in test [7], in test [8] and in [9] was “inactive” in each case.
On to `CC(CN)CCCN` (stereo not given), for which the Potency entry in [10], in test [2], in test [3], in [5], in test [6] and in test [7] was “inactive” each time. The Potency result in [8] and in [9] was “inactive” each time.
On to `CCCCCCCCC(CO)CCCCCC` (stereo not given), for which the Potency entry in test [10], in [2], in [3], in test [5], in test [6] and in test [7] was “inactive” throughout. The Potency result in [8] and in test [9] was “inactive” each time.
Regarding `CCCCCOC(=O)c1ccc(O)cc1`, the values for the Potency in test [10], in test [3] and in [6] were 24.6 µM (active), 55.1 µM (active) and 31 µM (active), respectively. Moreover, the Potency entry in test [2], in test [5], in [7] and in [8] was “inactive” throughout.
